Experimental data published in PubChem BioAssay (NCI).
Compounds without any hit were thinned out: in the full panel of roughly 83,000, 20% have a hit.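 Cell lines were cultured in 96-well plates, exposed to a single compound concentration, and assessed for percent growth 48 hours later.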 Values without a mark were called inactive. Active and inactive are the calls of the source. Rule for the calls: active = growth percent below 10; inactive = the rest.

The molecules below were run on SR leukemia (assay: NCI-60 one-dose screen, 48 h (100 = growth as untreated, 0 = no growth, -100 = all killed)). Conditions: 10 µM unless noted.

| Structure (SMILES) | growth |
| --- | --- |
| COC(=O)c1cc(C(=O)C(Br)Br)n2c1ccc1c3ccccc3ccc12 | 13.6% |
| O=C(Nc1nc2ccccc2s1)Nc1ccccc1Cl | 111% |
| Oc1ccc(Cl)c(Nc2ncnc3c2cnn3CC(Cl)c2ccc(Br)cc2)c1 (centres undefined) | 55.3% |
| ClC(Cn1ncc2c(Nc3cccc(Br)c3)nc(SCCN3CCOCC3)nc21)c1ccc(Br)cc1 (centres undefined) | -26.7% (active) |
| Nc1cc(-c2c[nH]c3ccc(F)cc23)nc2cc(-c3c[nH]c4ccccc34)nn12 | 15.4% |
| O=C1Nc2cc(-c3ccc(NS(=O)(=O)c4ccc(F)c(Cl)c4)cc3)ccc2/C1=C/c1ccc[nH]1 | 6.77% (active) |
| O=C1CCC(N2C(=O)c3cccc(NCCOCCOCCOCCC(=O)NCCCC(=O)NC(c4ccc5c(c4)OCO5)c4cc(Cl)c5cccnc5c4O)c3C2=O)C(=O)C1 (centres undefined) | 5.36% (active) |
| Cn1cc(-c2cc3nc(-c4c[nH]c5ccccc45)cc(N)n3n2)c2ccccc21 | 8.18% (active) |
| CN1C(=O)C(O)(CC(=O)c2cc3ccccc3oc2=O)c2ccccc21 (centres undefined) | 71.3% |
| COc1ccc(Nc2nnc(-c3c[nH]c4ccccc34)o2)cc1 | 70.5% |
| Cc1cccc(C)c1Nc1nnc(-c2c[nH]c3ccccc23)o1 | 91.5% |
| Cc1ccc(O)cc1Nc1nc(SCCN2CCOCC2)nc2c1cnn2CC(Cl)c1ccc(Br)cc1 (centres undefined) | -29.4% (active) |
| Fc1ccccc1CNc1nc(SCCN2CCOCC2)nc2c1cnn2CC(Cl)c1ccc(Br)cc1 (centres undefined) | -3.85% (active) |
| COC(=O)c1cc(C(=O)CBr)n2c1ccc1c3ccccc3ccc12 | 2.25% (active) |
| Oc1ccc(F)c(Nc2nc(SCCN3CCOCC3)nc3c2cnn3CC(Cl)c2ccc(Br)cc2)c1 (centres undefined) | -2.59% (active) |
| COC(=O)c1c(C(=O)OC)c2ccc3c4ccccc4ccc3n2c1C(=O)C(C)Br (centres undefined) | 3.43% (active) |
| Cc1nn(-c2ccccc2)c2nc(C)n(C(=O)N/N=C/c3cccc([N+](=O)[O-])c3)c(=O)c12 | 98.6% |
| COc1c2c(c(Br)c3c1C(CCc1ccccc1)N(C)CC3)OCO2 (centres undefined) | 31% |
| COc1ccc2[nH]cc(-c3cc(N)n4nc(-c5c[nH]c6ccccc56)cc4n3)c2c1 | 11.1% |
| CC(C)(C)C(=O)C1CC(C#N)=C2C=Cc3c(ccc4ccccc34)N21 (centres undefined) | 94.3% |
| Oc1ccc(Cl)c(Nc2nc(SCCN3CCOCC3)nc3c2cnn3CC(Cl)c2ccc(Br)cc2)c1 (centres undefined) | -26.7% (active) |
| Fc1ccc(F)c(CNc2nc(SCCN3CCOCC3)nc3c2cnn3CC(Cl)c2ccc(Br)cc2)c1 (centres undefined) | 0.635% (active) |
| CN1CCN(C(=O)Oc2cc3c(c4ccccc24)[C@H](CCl)CN3C(=O)c2cc3cc(OCCCN4CCC4)ccc3[nH]2)[C@H]2CSSC[C@H]21 | -21.2% (active) |
| Nc1nc(-c2ccccc2)c(N=Nc2ccc(Cl)cc2Cl)s1 | -33.6% (active) |
